Laboratory results reported in PubChem BioAssay (NCATS).
“And” between values parts separate entries of the source, which are not always exact repeats. Equal entries are not always repeated. Inconclusive results are not listed. The source made the active and inactive calls. Calls follow the shape of the dose curve; as a rule, active = well fitted curve in the direction sought with a large enough effect; inconclusive = small, poorly fitted or top-dose-only effect, or another doubt; inactive = no such curve, though single readings can be large; an effect the other way counts as inactive or inconclusive. *1 amine or outer side, *2 acyl side, *3 side chain or, on linkers, in order; H or OH if unused. Where a SMILES comes first, the peptide text is derived from it. Bridges are numbered along the chain shown (N, C = ends). [ ]: non-standard residue; d: D form. The star is where a group is joined. ξ: configuration not given here. X10 = NC1=NCCC(C(N[*:1])C(=O)[*:2])N1; ΔAla(3-NHCONH2) = NC(=O)NC=C(N)C(=O)O; ξβ3hOrn = NCCCC(N)CC(=O)*; Dap = NC[CH](N)C(=O)O

Legend:
UISO = experiment: qHTS assay to identify novel small-molecules to repurpose for Merkel cell carcinoma treatment (AID 1296009); conditions: MCC and control cell lines, CellTiter-Glo viability, 72 h; series mostly up to 46 µM; also: nearly all actives have a fitted effect of over 60% in size
In short: (§1)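 After compound transfer in DMSO, plates were kept 72 hr at 37 degree celsius. Luminescent ATP signal from CellTiter-Glo served as viability measure, normalized against DMSO and no-cell controls.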

WaGa = experiment: as above; conditions: MCC and control cell lines, CellTiter-Glo viability, 72 h; series mostly up to 46 µM
In short: as §1

C33A = experiment: Primary qHTS to identify gynecologic anti-cancer compounds using libraries of approved drugs and bioactive compounds (AID 1345084); conditions: Gynecologic cancer cell panel viability, ATPlite luminescence, 48 h; series mostly up to 57.5 µM; also: nearly all actives have a fitted effect of over 55% in size
In short: (§2)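 Luminescence from the ATPlite ATP-monitoring reagent indicates viable cell number; lower signal means cytotoxicity. Cells received compound 16 h after seeding and were exposed for 48 h across five concentrations.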

CAOV3 = experiment: as above; conditions: Gynecologic cancer cell panel viability, ATPlite luminescence, 48 h; series mostly up to 57.5 µM
In short: as §2

CASKI = experiment: as above; conditions: Gynecologic cancer cell panel viability, ATPlite luminescence, 48 h; series mostly up to 57.5 µM
In short: as §2

Es-2 = experiment: as above; conditions: Gynecologic cancer cell panel viability, ATPlite luminescence, 48 h; series mostly up to 57.5 µM
In short: as §2

HeLa = experiment: as above; conditions: Gynecologic cancer cell panel viability, ATPlite luminescence, 48 h; series mostly up to 57.5 µM
In short: as §2

Hek293T = experiment: as above; conditions: Gynecologic cancer cell panel viability, ATPlite luminescence, 48 h, control line for the selectivity index; series mostly up to 57.5 µM
In short: as §2

JEG-3 = experiment: as above; conditions: Gynecologic cancer cell panel viability, ATPlite luminescence, 48 h; series mostly up to 57.5 µM
In short: as §2

OV90 = experiment: as above; conditions: Gynecologic cancer cell panel viability, ATPlite luminescence, 48 h; series mostly up to 57.5 µM
In short: as §2

PA-1 = experiment: as above; conditions: Gynecologic cancer cell panel viability, ATPlite luminescence, 48 h; series mostly up to 57.5 µM
In short: as §2

SKOV3 = experiment: as above; conditions: Gynecologic cancer cell panel viability, ATPlite luminescence, 48 h; series mostly up to 57.5 µM
In short: as §2

Tov-21-G = experiment: as above; conditions: Gynecologic cancer cell panel viability, ATPlite luminescence, 48 h; series mostly up to 57.5 µM
In short: as §2

Tov112D = experiment: as above; conditions: Gynecologic cancer cell panel viability, ATPlite luminescence, 48 h; series mostly up to 57.5 µM
In short: as §2

[1] = Drug repurposing screens with cells derived from glioblastoma tumor samples (AID 1345199); conditions: GBM patient neurospheres viability, ATP luminescence, 48 h; also: nearly all actives have a fitted effect of over 40% in size; also: potency is read from the fitted curve at half-maximal effect
In short: (§3)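 Four patient lines of CD133+ GBM neurospheres were screened at several concentrations; hits were retested in those lines plus three slower-growing GBM lines, using 48-hour treatment and ATP-based viability.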

astro = experiment: as above; conditions: viability, ATP luminescence, 48 h; series mostly up to 45.9 µM
In short: as §3

[2] = qHTS assay to identify inhibitors of the type 1 interferon - major histocompatibility complex class I in skeletal muscle: Counter screen cell viability and HiBit confirmation (AID 1347412); conditions: iHSKM muscle cells + IFN-b, HiBiT or CellTiter-Glo, 24 h; Potency: HiBiT; Viability, at 45.9 µM (top of the series); also: nearly all actives have a fitted effect of over 60% in size
In short: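 Luminescence read-out: Nano-Glo HiBiT lytic signal from C-terminally HiBiT-tagged HLA-B in CRISPR-edited human myoblasts, plus CellTiter Glo ATP as viability counter screen. IFN-beta 4.0 ng/ml; 24 hrs treatment at 37 C, 5% CO2.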

[3] = at 45.9 µM (top of the series), tumour line B
[4] = at 45.9 µM (top of the series), tumour line D
[5] = at 46.1 µM (top of the series), tumour line C
% is scaled to controls: 0 for no effect and ±100 for the full control effect.

CCc1cc(S(=O)(=O)O)c2cc(C(C)C)cccc1-2
inactive: Potency (UISO) | Potency (WaGa) | Potency (C33A) | Potency (CAOV3) | Potency (CASKI) | Potency (Es-2) | Potency (HeLa) | Potency (Hek293T) | Potency (JEG-3) | Potency (OV90) | Potency (PA-1) | Potency (SKOV3) | Potency (Tov-21-G) | Potency (Tov112D) | activity, negative = cell killing [1, 3] -10.8% | activity, negative = cell killing [1, 4] -10.6% | activity, negative = cell killing [1, 5] -1.11% | Potency (astro)

Cc1ccc(O)cc1
inactive: Potency (UISO) | Potency (WaGa) | Potency (C33A) | Potency (CAOV3) | Potency (CASKI) | Potency (Es-2) | Potency (HeLa) | Potency (Hek293T) | Potency (JEG-3) | Potency (OV90) | Potency (PA-1) | Potency (Tov-21-G) | Potency (Tov112D) | activity, negative = cell killing [1, 3] -22.9% and -5.16% | activity, negative = cell killing [1, 4] -8.77% and -8.54% | activity, negative = cell killing ([1]; at 46 µM (top of the series), tumour line A) -10.9% | activity, negative = cell killing [1, 5] 8.95% and -5.08% | Potency (astro)

CC(C)(C)CC(=O)OCC(=O)[C@@]1(O)CC[C@H]2[C@@H]3CCC4=CC(=O)C=C[C@]4(C)[C@H]3[C@@H](O)C[C@@]21C
inactive: Potency (UISO) | Potency (WaGa) | Potency (C33A) | Potency (CAOV3) | Potency (CASKI) | Potency (Es-2) | Potency (HeLa) | Potency (Hek293T) | Potency (JEG-3) | Potency (OV90) | Potency (PA-1) | Potency (SKOV3) | Potency (Tov-21-G) | Potency (Tov112D) | Potency [2]

NCCCC(N)CC(=O)NCC1NC(=O)C(CO)NC(=O)C(N)CNC(=O)C(C2CCN=C(N)N2)NC(=O)C(=CNC(N)=O)NC1=O (stereo not drawn) (H-[Dap]S[Dap](ξβ3hOrn)[ΔAla(3-NHCONH2)][X10]; lactam 1-C; configuration not given here)
inactive: activity change, negative = cytotoxicity (UISO) 24.3% [at 0.597 µM] | activity change, negative = cytotoxicity (WaGa) 13.5% [at 0.597 µM] | activity change, negative = cytotoxicity (C33A) 15.1% [at 0.462 µM] | activity change, negative = cytotoxicity (CAOV3) 10.4% [at 0.462 µM] | activity change, negative = cytotoxicity (CASKI) 9.08% [at 0.462 µM] | activity change, negative = cytotoxicity (Es-2) -0.941% [at 0.462 µM] | activity change, negative = cytotoxicity (HeLa) -1.14% [at 0.462 µM] | activity change, negative = cytotoxicity (Hek293T) -1.45% [at 0.462 µM] | activity change, negative = cytotoxicity (JEG-3) 1.16% [at 0.462 µM] | activity change, negative = cytotoxicity (OV90) -2.62% [at 0.462 µM] | activity change, negative = cytotoxicity (PA-1) 8.19% [at 0.462 µM] | activity change, negative = cytotoxicity (Tov-21-G) 4.2% [at 0.462 µM] | activity change, negative = cytotoxicity (Tov112D) 4.39% [at 0.462 µM]

CN(CC1(C)CCCO1)S(=O)(=O)c1ccc(Cl)c(S(N)(=O)=O)c1 (stereo not given)
inactive: Potency (UISO) | Potency (WaGa) | Potency (C33A) | Potency (CAOV3) | Potency (CASKI) | Potency (Es-2) | Potency (HeLa) | Potency (Hek293T) | Potency (JEG-3) | Potency (OV90) | Potency (PA-1) | Potency (SKOV3) | Potency (Tov-21-G) | Potency (Tov112D) | activity, negative = cell killing [1, 3] -9.01% | activity, negative = cell killing [1, 4] -23.5% | activity, negative = cell killing [1, 5] 16.1% | Potency (astro)

Cc1ncc([N+](=O)[O-])n1C
inactive: Potency (UISO) | Potency (WaGa) | Potency (C33A) | Potency (CAOV3) | Potency (CASKI) | Potency (Es-2) | Potency (HeLa) | Potency (Hek293T) | Potency (JEG-3) | Potency (OV90) | Potency (PA-1) | Potency (Tov-21-G) | Potency (Tov112D)

O=C(O)[C@H](O)[C@@H](O)[C@H](O[C@@H]1O[C@H](CO)[C@H](O)[C@H](O)[C@H]1O)[C@H](O)CO
inactive: Potency (UISO) | Potency (WaGa) | Potency (C33A) | Potency (CAOV3) | Potency (CASKI) | Potency (Es-2) | Potency (HeLa) | Potency (Hek293T) | Potency (JEG-3) | Potency (OV90) | Potency (PA-1) | Potency (Tov-21-G) | Potency (Tov112D) | activity, negative = cell killing ([1]; at 20 µM (top of the series), tumour line C) -12.3% | activity, negative = cell killing ([1]; at 21.2 µM (top of the series), tumour line B) -2.57% | activity, negative = cell killing ([1]; at 21.2 µM (top of the series), tumour line D) -4.25% | activity, negative = cell killing ([1]; at 21.3 µM (top of the series), tumour line A) -22.9% | Potency (astro)

C1N2CN3CN1CN(C2)C3
inactive: Potency (UISO) | Potency (WaGa) | Potency (C33A) | Potency (CAOV3) | Potency (CASKI) | Potency (Es-2) | Potency (HeLa) | Potency (Hek293T) | Potency (JEG-3) | Potency (OV90) | Potency (PA-1) | Potency (SKOV3) | Potency (Tov-21-G) | Potency (Tov112D) | Potency (astro)

C[C@@]12CCC[C@H]1[C@@H]1CC[C@H]3C[C@@H](O)CC[C@]3(C)[C@H]1CC2
active: Potency ([1]; tumour line A) 7.08 µM
inactive: Potency (UISO) | Potency (WaGa) | Potency (C33A) | Potency (CAOV3) | Potency (CASKI) | Potency (Es-2) | Potency (HeLa) | Potency (Hek293T) | Potency (JEG-3) | Potency (OV90) | Potency (PA-1) | Potency (SKOV3) | Potency (Tov-21-G) | Potency (Tov112D) | activity, negative = cell killing [1, 3] -21.2% | Potency (astro)
